Screening results deposited in PubChem BioAssay by National Center for Advancing Translational Sciences (NCATS).
This is a sample that favours compounds with a hit; in the whole collection about 1.3% have one here.
AMA1 RON2 block: inhibitors of Plasmodium falciparum AMA1-RON2 interaction; AID 720542; 360,000 tested, 0.2% active; AlphaScreen AMA1-biotinylated RON2 peptide binding; Potency, µM (highest dose often 58.2 µM), for inactives: at the top dose activity change, negative = inhibition, most hits filed as inhibitors;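 further: potency means the concentration at half of the fitted maximal effect; 0% = vehicle wells and -100% = peptide control; nearly all actives have a fitted effect of over 45% in size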
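AMA1 (3D7) with his tag at 25 nM final met compounds first, then biotinylated RON2 peptide at 25 nM; detection used donor plus acceptor beads, 10 µg/mL apiece, read by AlphaScreen after 30 min at room temperature.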
RE007 growth inh: less growth of the S. pombe RE007 Vpr strain; S. pombe RE007 Vpr strain, BacTiter-Glo ATP luminescence, 24 h; Potency, µM (titrated, usually from 92.2 µM), without a hit: at the top dose activity change, negative = less growth, usual class: inhibitors; 360,000 tested, 0.21% active; active means well fitted falling curve with a large enough effect; inconclusive means small, poorly fitted or top-dose-only effect; inactive means no such curve, though single readings can be large or run the other way; further: potency means the concentration at half of the fitted maximal effect; on the % scale 0 is the no-effect control and ±100 the full control effect; nearly all actives have a fitted effect of over 50% in size
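Fission yeast strain RE007, carrying one chromosomally integrated HIV-1 vpr copy, was seeded at OD 0.01 in PMG+AL medium with 23 nL pinned compound. After 24 h at 30 °C and 99% humidity, viability was read by BacTiter-Glo luminescence.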
LmPK inh: inhibitors of Leishmania mexicana pyruvate kinase. Q27686. purified LmPK, Kinase-Glo ATP luminescence, 1 h. Potency, µM (titrated, usually from 57.5 µM), for the others: at the highest dose activity change, negative = inhibition, actives largely listed as inhibitors. 290,000 tested, 0.37% active. AID 1721; further: potency means the concentration at half of the fitted maximal effect; on the % scale 0 is the no-effect control and ±100 the full control effect
Target sequence (Q27686 whole entry, looked up): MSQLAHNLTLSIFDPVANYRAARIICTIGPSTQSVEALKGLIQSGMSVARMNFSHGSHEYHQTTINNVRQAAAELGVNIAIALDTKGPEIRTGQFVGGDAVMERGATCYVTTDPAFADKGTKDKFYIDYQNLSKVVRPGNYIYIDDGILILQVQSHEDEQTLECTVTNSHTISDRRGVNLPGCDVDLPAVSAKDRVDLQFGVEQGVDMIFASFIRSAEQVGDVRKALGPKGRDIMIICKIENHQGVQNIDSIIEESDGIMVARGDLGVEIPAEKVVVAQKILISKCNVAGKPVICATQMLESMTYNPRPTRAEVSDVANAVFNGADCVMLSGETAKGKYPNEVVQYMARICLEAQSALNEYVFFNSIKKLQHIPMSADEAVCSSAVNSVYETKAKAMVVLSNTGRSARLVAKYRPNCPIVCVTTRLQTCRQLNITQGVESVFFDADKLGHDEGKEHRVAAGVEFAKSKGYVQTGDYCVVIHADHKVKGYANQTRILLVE
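Pyruvate kinase activity monitored as ATP production (luciferase luminescence). Conditions: 0.1 nM enzyme, 0.5 mM PEP, 0.1 mM ADP, 1 h, RT; normalized against uninhibited and no-enzyme wells.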
TbPYK inhibitor: blocks Trypanosoma brucei pyruvate kinase; Q57TT1; 410,000 tested, 0.12% active; TbPYK enzyme, Kinase-Glo Plus ATP luminescence, 45 min; Potency, µM (series often up to 76.8 µM), for the others: at the top dose activity, negative = inhibition, hits mostly inhibitors; further: potency means the concentration at half of the fitted maximal effect; on the % scale 0 is the no-effect control and ±100 the full control effect; nearly all actives have a fitted effect of over 50% in size
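TbPYK + substrate in 50 mM TEA pH 7.2, 100 mM KCl, 10 mM MgCl2, 0.05% BSA, 0.01% Tween-20; cpd pinned; ADP 130 uM final; 45 min RT; Kinase-Glo Plus 10 min; luminescence endpoint.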
VACV mCherry inh: inhibitors of vaccinia virus infection (mCherry reporter signal). Vaccinia virus mCherry reporter infection, fluorescence. Potency, µM (doses to about 36.5 µM), without a hit: at the highest dose activity change, negative = inhibition, actives largely listed as inhibitors. 310,000 tested, 0.63% active; calls by dose curve; tested in A549 cells; further: potency means the concentration at half of the fitted maximal effect; on the % scale 0 is the no-effect control and ±100 the full control effect; nearly all actives have a fitted effect of over 35% in size
VACV Venus inh: inhibitors of vaccinia virus (Venus reporter). Vaccinia virus Venus reporter expression, fluorescence. Potency, µM (top dose mostly 36.5 µM), inactives show at the highest dose activity change, negative = inhibition, most hits filed as inhibitors. 330,000 tested, 0.46% active. AID 720580; calls by dose curve; tested in A549 cells; further: potency means the concentration at half of the fitted maximal effect; on the % scale 0 is the no-effect control and ±100 the full control effect; nearly all actives have a fitted effect of over 30% in size
LmPK confirm: Confirms inhibition of Leishmania mexicana pyruvate kinase. shares compounds with LmPK inh. purified LmPK, Kinase-Glo ATP luminescence, 1 h. Potency, µM (titrated, usually from 57.5 µM), inactives show at the top dose activity change, negative = inhibition, actives largely listed as inhibitors. 150 tested, 40% active. AID 2559;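 active means compounds giving a full or partial concentration-response curve, as inhibitors or activators; inconclusive means weak, top-dose-only or unclear curve responses; inactive means no response at any tested dose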
Numbers without * were called inactive; i = inactive; ? = inconclusive; . = no result given; [ ] = dose if it differs, or a comment. Unless noted, the call rests on the fitted dose curve; in most records, active means well fitted curve in the direction sought with a large enough effect; inconclusive means small, poorly fitted or top-dose-only effect, or another doubt; inactive means no such curve, though single readings can be large; an effect the other way counts as inactive or inconclusive.

SMILES	AMA1 RON2 block	RE007 growth inh	LmPK inh	TbPYK inhibitor	VACV mCherry inh	VACV Venus inh	LmPK confirm
COc1cc([C@@H]2c3cc4c(cc3[C@H](O)[C@H]3COC(=O)[C@H]23)OCO4)cc(OC)c1OC	2%	-9%	-1%	-2%	?	?	.
CC(=O)Oc1cccc(N2C(=O)C3C4C=CC(C4=C(C)C)C3C2=O)c1 (centres undefined)	-2%	35µM*	-1%	-23%	.	.	.
CCn1c(=O)c(C(=O)NNC(=O)c2cccc(Cl)c2)c(O)c2ccccc21	91%	-25%	6%	1%	-45%	-9%	.
Cc1cc(C)n(-c2cccc(C(=O)NCC3Cc4cccc(-c5cccnc5)c4O3)c2)n1 (centres undefined)	.	.	.	.	i	-24%	.
Cc1cccc(C(=O)NC2CCN(C(=S)NCc3ccco3)CC2)c1	-21%	-4%	-8%	-4%	-3%	-11%	-1%
Cn1c(-c2ccc(Br)cc2)cnc1NCc1cccnc1	?	-4%	-3%	5%	-10%	?	4%
CCOc1ccc(-c2csc(NC(=O)C3CCCO3)n2)cc1 (centres undefined)	-11%	7%	-4%	4%	.	.	.
Nn1cnnc1N/N=C/c1ccc(Cl)cc1Cl	21%	-4%	-4%	0%	8.9µM*	?	.
Cc1ccccc1-n1c2nc(=O)n(C)c(=O)c-2cc2ccccc21	-4%	-9%	-3%	4%	-19%	6%	.
O=S(=O)(O)c1cc(O)c2cc(Nc3ccccc3)ccc2c1	-20%	-25%	.	?	i	-9%	.
CC(C)c1cnc2c(c1SCc1ccc([N+](=O)[O-])cc1)c(=O)n(C)c(=O)n2C	.	.	.	10µM*	-19%	-12%	.
Cc1ccc(C)c(/C(O)=C2/C(=O)C(=O)N(CCN3CCOCC3)C2c2ccco2)c1 (centres undefined)	-7%	-4%	2%	4%	-14%	-10%	10%
CCc1n[nH]c(=S)n1/N=C/c1ccc2c(c1)OCO2	37%	-1%	-14%	?	.	.	-1%
CC(=O)Nc1ccc(C(=O)NNC(=O)CCc2ccccc2)cc1	1%	-11%	-4%	-7%	i	-7%	4%
O=C(Nc1cccc(O)c1)C(=O)Nc1ccccn1	-1%	?	7.9µM*	?	?	-14%	21µM*
CCN1CCN(Cc2ccc(NC(=O)c3cc(NC(=O)c4nccnc4N)cc(OC)c3)cc2C(F)(F)F)CC1	-8%	-11%	5%	0%	-1%	-16%	.
COc1cccc(CC(=O)NCC2Cc3cc(Cl)cc(-c4ncccn4)c3O2)c1 (centres undefined)	.	.	.	.	-6%	-23%	.
COc1cccc(C(=O)NCC2Cc3cccc(-c4cccnc4)c3O2)c1 (centres undefined)	.	.	.	.	-10%	-13%	.
O=C1c2ccccc2C(=O)C1c1ccnc2ccccc12	14%	-8%	7.1µM*	-14%	-15%	2%	?
Cc1ccnc(N2C(=O)c3ccccc3C2=O)c1	-11%	2%	-6%	-1%	-14%	-10%	-14%
Cc1ccc(-c2cc3c(nn2)-c2ccccc2C3=O)cc1	-11%	-18%	7.1µM*	?	?	3%	10µM*
COc1cccc(O)c1CN1CCC2(CC1)c1ccccc1[C@@H](NC(=O)c1ccsc1)[C@@H]2OC	.	.	.	.	-13%	-1%	.
O=C(CSC1=NS(=O)(=O)c2ccccc21)Nc1ccccc1	10%	-25%	22µM*	?	13µM*	10µM*	.
Oc1ccc(-c2cnccn2)cc1CN1CCN(C2CCCCC2)CC1	.	.	.	.	-9%	5%	.
Cc1cccc(C(=O)NNC(=O)c2c(O)c3ccccc3n(C)c2=O)c1	48%	40µM*	-7%	5%	?	-6%	.
SMILES	AMA1 RON2 block	RE007 growth inh	LmPK inh	TbPYK inhibitor	VACV mCherry inh	VACV Venus inh	LmPK confirm
COc1cccc(CNC(=O)c2c(OC)cc(=O)n3c2CCN(C(=O)c2csc(C)n2)CC3)c1	.	.	.	.	-15%	-10%	.
O=C(CN1C(=O)COc2ccc(S(=O)(=O)NC3CCCC3)cc21)Nc1ccc(Cl)cc1F	.	.	.	-7%	i	-10%	.
Cc1ccc(-c2csc(NC(=O)C3=COCCO3)n2)cc1	-14%	?	-1%	-12%	-5%	-29%	.
COc1cc(C)c(CN2CCOc3ccc(C(O)c4cccnc4)cc3C2)cc1C (centres undefined)	.	.	.	.	-9%	-4%	.
CCCC1(CCC)C(=O)NC(=NCc2ccccc2)NC1=O	-1%	-9%	1%	-13%	?	16µM*	.
CCn1c(-c2ccccc2Cl)nn(CC(=O)Nc2ccc(OC)cc2)c1=S	-4%	-9%	-5%	0%	.	?	11%
NC(=S)N/N=C1\CC(c2ccc3c(c2)OCCO3)Oc2ccc(F)cc21 (centres undefined)	72%	18%	-3%	-8%	11µM*	?	.
Cc1cc(C)c(S(=O)(=O)n2ccc(-c3ccc(OCCN(C)c4ccccn4)cc3)n2)c(C)c1	-4%	-4%	3%	-5%	-22%	-20%	2%
Nc1ncnc2c1ncn2[C@@H]1O[C@H](COP(=O)(O)O)[C@@H](O)[C@H]1O	6%	?	10µM*	?	i	-6%	6.5µM*
COC(=O)C1=C(C)NC2=C(C(=O)C(C(=O)OC)C(c3ccc(OC)cc3)C2)C1c1ccccn1 (centres undefined)	0%	-8%	2%	7%	0%	7%	13%
Cc1nn(-c2ccccc2)c2c1cc1c(=O)[nH]c(=O)nc-1n2-c1cccc(Cl)c1	.	.	.	-5%	5%	-3%	.
Cc1ccc(Oc2ccccc2/C=C2\SC(=O)N(C)C2=O)cc1	29%	-7%	-5%	-2%	.	.	-4%
Cc1ccc(CN2CCc3nnc(C(NS(C)(=O)=O)C(C)C)n3CC2)cc1C (centres undefined)	.	.	.	.	-24%	-15%	.
CCOC(=O)C(C(C)=O)c1c(Br)c(O)c(O)c2c(C(=O)c3ccc(C)cc3)coc12 (centres undefined)	-27%	-7%	5.6µM*	-18%	13µM*	13µM*	-7%
Nc1c(C(=O)O)ccc2c1C(=O)c1ccccc1C2=O	-20%	?	-23%	-5%	3%	226%	.
COc1ccc(-c2cc3nc(C)cc(N)n3n2)cc1	2%	16µM*	3.5µM*	22µM*	-8%	-14%	5.8µM*
O=C1CC[C@@H](C(=O)NCC2Cc3cc(Cl)cc(-c4ccc5[nH]ccc5c4)c3O2)N1 (some centres undefined)	.	.	.	.	-20%	5%	.
C/C(=C\C(=O)Nc1ccccc1C(=O)O)c1ccc2ccccc2c1	.	.	.	-3%	.	.	.
COc1ccc2cc(-c3nc4ccc(C(=O)O)cc4[nH]3)c(=O)oc2c1	.	.	.	-6%	-15%	-11%	.
